“And” between values parts separate entries of the source, which are not always exact repeats. Equal entries are not always repeated. Records with an inconclusive call do not appear. The source made the active and inactive calls. Unless noted, the call rests on the fitted dose curve; in most records, active means well fitted curve in the direction sought with a large enough effect in the repeat runs; inconclusive means weak or mixed curves; inactive means no such curve, though single readings can be large; an effect the other way counts as inactive or inconclusive.
Columns and labels:
[1] = qHTS assay for small molecules that induce genotoxicity in human embryonic kidney cells expressing luciferase-tagged ATAD5 (AID 651632); further: nearly all actives have a fitted effect of over 15% in size
In short: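 Luminescence read-out: after 16 hr compound exposure at 37C, ATAD5-luciferase HEK293T cells received Amplite, 30 min RT, then CCD imaging. A rise in signal marks genotoxic stress.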

[2] = qHTS assay for small molecule agonists of the p53 signaling pathway - cell viability (AID 651633; calls by dose curve;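 further: p53RE-bla HCT reporter cells with a stable beta-lactamase p53 reporter; series mostly up to about 83 µM; nearly all actives have a fitted effect of over 30% in size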)
In short: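 Viability counter-read: CellTiter-Glo luminescence (30 min, room temperature) in the same p53RE-bla plates. These plates had been exposed to compounds for 16 h at 37 C.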

[3] = qHTS assay for small molecules that induce genotoxicity in human embryonic kidney cells expressing luciferase-tagged ATAD5 - cell viability (AID 651634; calls by dose curve; further: nearly all actives have a fitted effect of over 25% in size; further: potency means the concentration at half of the fitted maximal effect)
In short: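 HEK293T ATAD5-luc cells, 2,000/well; compound 15.5 hr, 37C/5% CO2; CellTiter-Fluor 30 min, 37C; fluorescence read.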

[4] = qHTS assay to test for compound auto fluorescence at 590 nm (red) in HepG2 cells (AID 720674)
In short: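 1 hr compound incubation on HepG2 cells, 37 C, 5% CO2; plate read ex 540 nm / em 590 nm; intensities reported as Rose Bengal sodium equivalents.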

[5] = qHTS assay to test for compound auto fluorescence at 535 nm (green) in HepG2 cells (AID 720675)
[6] = qHTS assay to test for compound auto fluorescence at 460 nm (blue) in HEK293 cells (AID 720678)
In short: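 HEK293 cells (2,000 per well, medium with 10% dialyzed FBS) attached for 4-5 hr at 37C, then received compound and stood overnight at 37C, 5% CO2. Blue fluorescence was read at Ex/Em 405/460 nm and expressed relative to triamterene.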

[7] = qHTS assay to test for compound auto fluorescence at 590 nm (red) in HEK293 cells (AID 720679)
In short: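 HEK293 cells (2,000/well, medium with 10% dialyzed FBS) attached for 4-5 hr at 37C, received 23 nL compound and were incubated overnight at 37C, 5% CO2. Red fluorescence was then read at 540/590nm Ex/Em, referenced to Rose Bengal sodium.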

[8] = qHTS assay to test for compound auto fluorescence at 535 nm (green) in HEK293 cells (AID 720680)
[9] = qHTS assay to test for compound auto fluorescence at 460 nm (blue) in HEK293 cell free culture (AID 720681)
In short: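 Blue fluorescence (Ex 405/Em 460 nm, triamterene-equivalent) was read immediately after pin transfer of compound or DMSO into medium (DMEM, 10% FBS) without cells.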

[10] = qHTS assay to test for compound auto fluorescence at 535 nm (green) in HEK293 cell free culture (AID 720682)
In short: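 Read-out: 485/535 nm fluorescence intensity, calibrated against fluorescein. Medium only (DMEM + 10% FBS, no cells); test compound or DMSO vehicle added by pintool before plate reading.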

[11] = qHTS assay to test for compound auto fluorescence at 590 nm (red) in HEK293 cell free culture (AID 720683)
In short: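 Red-channel autofluorescence of compounds in culture medium (DMEM, 10% FBS), no cells, measured at 540/590 nm. Rose Bengal sodium is the reference fluorophore for equivalence.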

[12] = qHTS assay to test for compound auto fluorescence at 460 nm (blue) in HepG2 cell free culture (AID 720685)
In short: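 Cell-free plates of MEM plus 10% FBS received 23 nL compound or DMSO vehicle; blue-channel (405/460 nm) intensity scored against triamterene as reference fluorophore.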

[13] = qHTS assay to test for compound auto fluorescence at 535 nm (green) in HepG2 cell free culture (AID 720686)
[14] = qHTS assay to test for compound auto fluorescence at 460 nm (blue) in HepG2 cells (AID 720687)
In short: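 Blue-channel autofluorescence (Ex/Em 405/460 nm, triamterene-equivalent) was measured after 1 hr compound exposure at 37 C, 5% CO2. Cells were HepG2, plated overnight at 37 C in MEM plus 10% FBS.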

[15] = biological target: Glucocorticoid receptor (Homo sapiens) (UniProt P04150); test: qHTS assay to identify small molecule agonists of the glucocorticoid receptor (GR) signaling pathway (AID 720691; active means well fitted activation curve with a large enough effect in the signal ratio in the repeat runs, not every such curve was filed as active; the % refers to the signal ratio)
Sequence of Glucocorticoid receptor (Homo sapiens) (P04150 whole entry, looked up): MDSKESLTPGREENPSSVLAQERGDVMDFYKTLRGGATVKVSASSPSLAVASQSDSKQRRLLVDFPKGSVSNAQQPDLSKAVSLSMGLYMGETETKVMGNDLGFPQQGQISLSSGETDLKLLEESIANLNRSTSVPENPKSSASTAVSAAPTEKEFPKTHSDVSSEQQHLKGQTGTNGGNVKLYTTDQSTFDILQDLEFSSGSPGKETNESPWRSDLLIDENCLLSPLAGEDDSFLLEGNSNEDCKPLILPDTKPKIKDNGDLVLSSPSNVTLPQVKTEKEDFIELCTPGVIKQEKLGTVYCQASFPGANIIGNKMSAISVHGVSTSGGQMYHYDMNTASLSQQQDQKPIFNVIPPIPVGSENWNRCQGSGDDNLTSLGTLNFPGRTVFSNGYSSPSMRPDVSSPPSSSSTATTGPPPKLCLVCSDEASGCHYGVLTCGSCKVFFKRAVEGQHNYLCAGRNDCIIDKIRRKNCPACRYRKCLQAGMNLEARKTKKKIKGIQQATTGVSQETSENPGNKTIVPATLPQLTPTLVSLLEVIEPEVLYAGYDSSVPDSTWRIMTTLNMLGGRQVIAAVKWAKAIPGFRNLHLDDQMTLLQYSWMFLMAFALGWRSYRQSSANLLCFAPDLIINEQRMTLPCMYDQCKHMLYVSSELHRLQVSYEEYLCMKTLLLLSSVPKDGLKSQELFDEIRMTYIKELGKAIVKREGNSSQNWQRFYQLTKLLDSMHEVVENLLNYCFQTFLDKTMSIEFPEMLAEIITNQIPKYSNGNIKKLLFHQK
In short: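 HeLa GR-bla reporter line; cells pre-incubated 4 h, compound in DMSO 18 h at 37 C; LiveBLAzer B/G FRET substrate 2 h RT; fluorescence intensity read-out.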

[16] = qHTS assay for small molecule disruptors of the mitochondrial membrane potential - cell viability (AID 720634; calls by dose curve; further: nearly all actives have a fitted effect of over 20% in size; further: potency means the concentration at half of the fitted maximal effect;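 on activity change, negative = cytotoxicity: human HepG2 liver cancer cells; series mostly up to about 83 µM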)
In short: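 Luminescence from CellTiter-Glo (ATP content) gave viability in HepG2 cells, read in the same wells as the MMP dye assay after 1 hr compound exposure at 37 C.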

[17] = qHTS assay for small molecule disruptors of the mitochondrial membrane potential (AID 720635); further: potency means the concentration at half of the fitted maximal effect
In short: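 Mitochondrial membrane potential tracked with Mito-MPS dye, red aggregates (ex 540/em 590 nm) against green monomers (ex 490/em 535 nm). Compound treatment 1 hr at 37C, dye 30 min in HepG2.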

[18] = qHTS assay to test for compound auto fluorescence at 590 nm (red) in HepG2 cell free culture (AID 720684)
In short: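 No cells present: MEM + 10% FBS only. Compound pinned in, red label read (540/590 nm). Activity = fluorescence equivalent to Rose Bengal sodium.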

[19] = biological target: Glucocorticoid receptor (Homo sapiens) (UniProt P04150); test: qHTS assay to identify small molecule antagonists of the glucocorticoid receptor (GR) signaling pathway (AID 720692; active means well fitted inhibition curve with a large enough effect in the signal ratio in the repeat runs, not every such curve was filed as active; the % refers to the signal ratio; further: potency means the concentration at half of the fitted maximal effect)
In short: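 Read-out: beta-lactamase FRET substrate fluorescence, 2 h at room temperature, in HeLa cells stably carrying a GRE-driven bla reporter. Compounds were co-incubated with 5 nM dexamethasone agonist (final) for 18 h at 37 C.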
On the % scale 0 is the no-effect control and ±100 the full control effect.

CCCCCCCCCCCCN=C(N)N
inactive: activation [1] -6.24% [at 3.63 µM] | activity change, negative = cytotoxicity [2] -15.7% [at 3.63 µM] | activity, negative = cytotoxicity [3] -6.8% [at 3.63 µM] | fluorescence, relative to Rose Bengal [4] 0.188% [at 3.72 µM] | fluorescence, % of fluorescein control [5] -0.0052% [at 3.72 µM] | fluorescence, % of triamterene [6] -0.0427% [at 3.72 µM] | fluorescence, % of fluorescent control [7] 0.144% [at 3.72 µM] | fluorescence, % of fluorescein [8] 0.14% [at 3.72 µM] | fluorescence, % of fluorescent control [9] -0.0835% [at 3.72 µM] | activity change [10] 0.0011% [at 3.72 µM] | fluorescence, % of fluorescent control [11] 0.145% [at 3.72 µM] | fluorescence, % of fluorescent control [12] -0.0023% [at 3.72 µM] | fluorescence, % of fluorescein control [13] -0.0679% [at 3.72 µM] | fluorescence, % of fluorescent control [14] 0.0214% [at 3.72 µM] | activation [15] -0.603% [at 3.1 µM]

CN1C[C@H](C(=O)N[C@]2(C)O[C@@]3(O)[C@@H]4CCCN4C(=O)[C@H](Cc4ccccc4)N3C2=O)C=C2c3cccc4[nH]cc(c34)C[C@H]21
inactive: Potency [1] | Potency [16] | outcome [4] | outcome [5] | outcome [7] | outcome [8] | outcome [9] | outcome [10] | outcome [11] | outcome [18] | outcome [12] | outcome [13] | outcome [14] | Potency [15]
active: Potency [17] 4.22 µM and 9.73 µM and 18 µM

CCCSP(=S)(OCC)Oc1ccc(SC)cc1 (stereo not given)
inactive: Potency [1] | Potency [2] | Potency [3] | outcome [4] | outcome [5] | outcome [6] | outcome [7] | outcome [8] | outcome [10] | outcome [11] | outcome [18] | outcome [12] | outcome [13] | outcome [14]

O=C1NC(=O)C(=O)C(=O)N1
inactive: Potency [1] | Potency [3] | Potency [16] | Potency [17] | outcome [4] | outcome [5] | outcome [6] | outcome [7] | outcome [8] | outcome [9] | outcome [10] | outcome [11] | outcome [18] | outcome [13] | outcome [14] | Potency [15]

Cc1nnc(-c2ccccc2)c(=O)n1N
inactive: Potency [1] | Potency [2] | Potency [16] | Potency [17] | outcome [4] | outcome [5] | outcome [6] | outcome [7] | outcome [8] | outcome [10] | outcome [11] | outcome [18] | outcome [12] | outcome [14] | Potency [15] | Potency [19]

CC(Cc1ccccc1)NCc1ccccc1Cl (stereo not given)
inactive: Potency [1] | Potency [3] | Potency [16] | outcome [4] | outcome [5] | outcome [6] | outcome [7] | outcome [8] | outcome [9] | outcome [10] | outcome [11] | outcome [18] | outcome [12] | outcome [14] | Potency [15] | Potency [19]

CCOP(=O)(SC(C)CC)N1CCSC1=O (stereo not given)
inactive: Potency [1] | Potency [2] | Potency [16] | Potency [17] | outcome [4] | outcome [5] | outcome [6] | outcome [7] | outcome [8] | outcome [10] | outcome [11] | outcome [18] | outcome [12] | outcome [13] | outcome [14]

C=CCc1ccc(OC(=O)Cc2ccccc2)c(OC)c1
inactive: Potency [1] | Potency [3] | Potency [16] | Potency [17] | outcome [4] | outcome [5] | outcome [6] | outcome [7] | outcome [8] | outcome [9] | outcome [10] | outcome [11] | outcome [18] | outcome [12] | outcome [14] | Potency [15] | Potency [19]

CCCCCCCCn1sccc1=O
active: Potency [3] 54.6 µM | Potency [17] 30.7 µM and 64.1 µM | Potency [19] 49.1 µM and 36.3 µM
inactive: Potency [1] | Potency [16] | outcome [4] | outcome [5] | outcome [6] | outcome [7] | outcome [8] | outcome [9] | outcome [10] | outcome [11] | outcome [18] | outcome [12] | outcome [13] | Potency [15]

CC1(C)CC(=O)CC(C)(C)N1[O]
inactive: Potency [1] | Potency [2] | Potency [16] | Potency [17] | outcome [4] | outcome [5] | outcome [6] | outcome [7] | outcome [8] | outcome [10] | outcome [11] | outcome [18] | outcome [12] | outcome [14]

C[Si](Cn1cncn1)(c1ccc(F)cc1)c1ccc(F)cc1
inactive: Potency [1] | Potency [3] | outcome [4] | outcome [5] | outcome [6] | outcome [7] | outcome [8] | outcome [9] | outcome [10] | outcome [11] | outcome [18] | outcome [12] | outcome [13] | outcome [14]
active: Potency [16] 31.6 µM | Potency [17] 56.3 µM and 27.3 µM

Cc1nc(N(C)C)nc(OC(=O)N(C)C)c1C
inactive: Potency [1] | Potency [2] | Potency [16] | Potency [17] | outcome [4] | outcome [5] | outcome [6] | outcome [7] | outcome [8] | outcome [9] | outcome [10] | outcome [11] | outcome [13] | outcome [14] | Potency [15] | Potency [19]

NNCCO
inactive: Potency [1] | Potency [2] | Potency [3] | outcome [4] | outcome [5] | outcome [6] | outcome [7] | outcome [8] | outcome [9] | outcome [10] | outcome [11] | outcome [18] | outcome [12]

FC(Cl)(Cl)C(F)(Cl)Cl
inactive: Potency [1] | Potency [2] | Potency [16] | Potency [17] | outcome [4] | outcome [5] | outcome [7] | outcome [8] | outcome [9] | outcome [10] | outcome [11] | outcome [18] | outcome [12] | outcome [13] | outcome [14]

CC(C)c1ccc(NC(=O)N(C)C)cc1
inactive: Potency [1] | Potency [3] | Potency [16] | outcome [4] | outcome [5] | outcome [6] | outcome [7] | outcome [8] | outcome [9] | outcome [10] | outcome [11] | outcome [18] | outcome [13] | Potency [15] | Potency [19]

Reference: PubChem BioAssay (Tox21)
